# Calls of active or inactive are those of the source.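 The calls were made as follows, unless noted: active = GFP response above 150% of the DMSO level; inconclusive = fewer than 70 events counted for a yeast strain; inactive = the rest.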
# What was measured:
# [1] = hit retest on RPL19A-GFP reporter strain – cell-based, S. cerevisiae, flow cytometry, cherry picks, mother/daughter gates, confirmation (AID 2270;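 active = GFP response below 50% of the DMSO control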); details: 3 h, at 10 µM, stronger effect = lower value, 100 = same GFP as DMSO wells
# [2] = yeast TOR pathway reporter LAP4-GFP change – cell-based, cherry picks, flow cytometry, mother/daughter gates, confirmation (AID 2271;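 active = GFP response above 150% of the DMSO control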;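 also: ratio of sample to DMSO plate mean so 100% equals DMSO level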); details: S. cerevisiae LAP4-GFP strain, 3 h, at 10 µM, stronger effect = higher value, 100 means same as DMSO control
# [3] = TOR pathway reporter MEP2-GFP, retest of hits – S. cerevisiae, flow cytometry GFP, cherry picks, confirmation (AID 2272;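 active = GFP response above 150% of the DMSO control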;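 also: ratio of well signal to plate DMSO mean so 100% equals DMSO level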); details: S. cerevisiae MEP2-GFP strain, 3 h, at 10 µM, stronger effect = higher value
# [4] = yeast AGP1-GFP fluorescence change, single-dose – cell-based, flow cytometry, S. cerevisiae, cherry picks, confirmation (AID 2273);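 also: median GFP channel fluorescence over the whole cell population gate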; details: S. cerevisiae AGP1-GFP strain, 3 h, at 10 µM
# [5] = TOR pathway CIT2 reporter hit retest – S. cerevisiae, GFP fusion, cherry picks, mother/daughter gates, confirmation (AID 2274); details: S. cerevisiae CIT2-GFP strain, flow cytometry, 3 h, at 10 µM, stronger effect = higher value
# [6] = reduced mouse 2C T cell binding to pMHC/ICAM-1 vesicles – MLPCN validation set, flow cytometry, LFA-1/ICAM-1 modulator project, pilot screen (AID 2523;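 active = response below a set limit, under 55% cells CD8-positive and vesicle-bound, and CD8 cells' 90th-percentile brightness under 279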;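 as to vesicle binding response: mean PE anti-B7-1 fluorescence of CD8+ cells relative to row control; 100% = QL9-loaded vesicles with DMSO vehicle in the same plate row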); details: 2C mouse CD8+ T cells, at 7 µM, stronger effect = lower value; double positive events: measured here: CD8+/vesicle+ event percentage
# [7] = target: Integrin beta-1 (Homo sapiens) + Integrin alpha-4 (Homo sapiens) (UniProt P13612+P05556); experiment: alpha4beta1 integrin LIBS antibody binding reduction – U937 cells, HUTS-21 mAb, flow cytometry, validation set, VLA-4 allosteric modulator project, pilot screen (AID 2674;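 active = inhibition above 50%, about 3 SD of the validation set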;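 also: antibody binding induced by the VLA-4 ligand LDV present at three times its Kd; 0% = LDV ligand with antibody and no compound and 100% = antibody without LDV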); details: HUTS-21 LIBS mAb binding, at 6.7 µM, stronger effect = higher value, binding induced by LDV ligand
# [8] = calorie-restriction mimetic ROS inhibitors, yeast – validation compound set, pilot screen (AID 2706;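 active = superoxide response below 65% of plate, a cut near 3 SD across the whole screen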;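 also: yeast exposed to compound for one week at 30 degrees C before staining; 100% = mean of all compound wells on the same plate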); details: S. cerevisiae aging, superoxide DHE fluorescence; at 10 µM, stronger effect = lower value
# [9] = target: Beta-adrenergic receptor kinase 1 (Homo sapiens) (UniProt P25098); experiment: GRK2 binders displacing RNA aptamer, biochemical, validation, human GRK2, bead flow cytometry (AID 488806;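 active = aptamer binding inhibition above 30%, about 3 SD of noise from non-fluorescent compounds; inactive = inhibition at or below 30%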); details: bead-bound GRK2, FAM-aptamer displacement, at 10 µM, stronger effect = higher value
# [10] = target: Beta-2 adrenergic receptor (Homo sapiens) (UniProt P07550); experiment: agonist-induced loss of surface beta2AR – cell-based, FAP fluorogen, flow cytometry, validation set, pilot screen (AID 504459;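 active = percent response above 42, roughly 3 SD of non-fluorescent test compounds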;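 also: agonist-driven loss of surface beta2AR via internalization measured by FAP dye flow cytometry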); details: Am2.2-beta2AR cells, at 10 µM, stronger effect = higher value
# [11] = target: AP-2 complex subunit beta (Homo sapiens) (UniProt P63010); experiment: beta-arrestin/AP2 interaction blockers – biochemical, validation set, GST-AP2 beads, flow cytometry, pilot screen (AID 504541;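 active = inhibition above 54%, about 3 SD of non-fluorescent compounds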;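 also: AP2 carries R879A mutation and is captured from E. coli lysate; bead-bound FITC arrestin peptide fluorescence measuring arrestin peptide binding to AP2; 0% = DMSO wells and 100% = excess unlabeled arrestin peptide control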); details: FITC arrestin peptide, at 10 µM, stronger effect = higher value, AP2 beta2 appendage fragment, R879A mutant
# [12] = cytosolic pH regulators acting via V-ATPase – S. cerevisiae, pHLuorin, HTS validation (AID 504600; in the data active = response above about 15%;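 also: plate controls were DMSO for no effect and reference compound for full effect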); details: V-ATPase proton transport, at 10 µM, stronger effect = higher value
# [13] = tested on: anti-desmoglein-3 scFv antibody binding to human DSG3; experiment: blockers of pathogenic pemphigus antibody–desmoglein-3 binding – biochemical, validation compound set, bead-based, flow cytometry, pilot screen (AID 588368;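 active = binding below the plate cutoff, the plate median minus 3 SD, with a reading above zero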;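 also: signal is the median channel fluorescence of bead-bound GFP antibody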); details: Protein G beads, DSG3-Fc, scFv-GFP binding, at 10 µM, stronger effect = lower value
# [14] = Nile Red efflux blockade in pump-expressing yeast – validation compound set, multiplex, phenotypic, pilot screen (AID 588506;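 active = efflux inhibition above 0.42, the validation set average plus 4 SD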;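 also: Nile Red retained in cells so higher fluorescence means more efflux inhibition; 0 = negative control wells and 1 = enniatin B 25 µM full block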); details: S. cerevisiae pump-expressing triplex, Nile Red efflux flow cytometry; at 10 µM; stronger effect = higher value; the pumps come from Candida albicans
# [15] = target: ATP-binding cassette sub-family B member 6 (Homo sapiens) (UniProt Q9NP58); experiment: blockers of ABCB6-driven porphyrin uptake – K562-ABCB6 cells, flow cytometry, validation set, pilot screen (AID 588550;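 active = inhibition above the screen-wide mean plus 3 SD, about 51%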;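 also: 0% = DMSO wells and 100% = benzethonium chloride 70 µM positive control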); details: K562-ABCB6 porphyrin accumulation, 1 h, at 10 µM, stronger effect = higher value
# [16] = AML differentiation inducers, ER-HoxA9 marrow cells – cell-based, GFP/MAC1 double positive, flow cytometry, validation set, primary screen (AID 588685;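 active = differentiation response of at least 50%, scaled between solvent and reference control, from cells with both markers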;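 also: compound exposure lasts four days before antibody staining and flow analysis; 0% = DMSO wells and 100% = 5 µM fulvestrant positive control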); details: stronger effect = higher value, normalized: vehicle 0, fulvestrant 100
# [17] = measured here: daughter cell gate
# [18] = measured here: mother cell gate
# [19] = measured here: daughter cell gate response
# Sequence of ATP-binding cassette sub-family B member 6 (Homo sapiens) (Q9NP58 whole entry, looked up): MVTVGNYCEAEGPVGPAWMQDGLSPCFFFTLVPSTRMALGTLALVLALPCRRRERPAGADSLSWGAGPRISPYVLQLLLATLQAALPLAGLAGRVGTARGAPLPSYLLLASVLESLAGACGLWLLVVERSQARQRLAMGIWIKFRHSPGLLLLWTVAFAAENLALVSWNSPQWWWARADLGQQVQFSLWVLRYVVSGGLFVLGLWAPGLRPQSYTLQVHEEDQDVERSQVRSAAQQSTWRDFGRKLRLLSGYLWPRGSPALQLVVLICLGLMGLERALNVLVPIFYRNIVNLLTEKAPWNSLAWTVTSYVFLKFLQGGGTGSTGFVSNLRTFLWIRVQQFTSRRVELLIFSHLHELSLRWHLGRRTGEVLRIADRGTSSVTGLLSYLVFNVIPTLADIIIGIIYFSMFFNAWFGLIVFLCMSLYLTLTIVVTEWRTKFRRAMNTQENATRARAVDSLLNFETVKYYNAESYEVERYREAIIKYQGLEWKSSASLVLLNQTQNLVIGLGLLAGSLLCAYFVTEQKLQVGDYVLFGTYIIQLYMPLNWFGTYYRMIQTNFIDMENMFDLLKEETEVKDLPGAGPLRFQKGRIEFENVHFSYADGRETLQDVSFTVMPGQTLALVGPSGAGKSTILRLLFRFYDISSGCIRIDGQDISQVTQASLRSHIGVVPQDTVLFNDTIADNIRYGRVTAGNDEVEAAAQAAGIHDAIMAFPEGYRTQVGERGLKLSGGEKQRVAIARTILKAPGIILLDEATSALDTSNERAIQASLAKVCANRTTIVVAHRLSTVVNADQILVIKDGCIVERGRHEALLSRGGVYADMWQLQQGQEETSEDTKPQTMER
# Sequence of AP-2 complex subunit beta (Homo sapiens) (P63010 whole entry, looked up, the tested form may be a part, one chain of several): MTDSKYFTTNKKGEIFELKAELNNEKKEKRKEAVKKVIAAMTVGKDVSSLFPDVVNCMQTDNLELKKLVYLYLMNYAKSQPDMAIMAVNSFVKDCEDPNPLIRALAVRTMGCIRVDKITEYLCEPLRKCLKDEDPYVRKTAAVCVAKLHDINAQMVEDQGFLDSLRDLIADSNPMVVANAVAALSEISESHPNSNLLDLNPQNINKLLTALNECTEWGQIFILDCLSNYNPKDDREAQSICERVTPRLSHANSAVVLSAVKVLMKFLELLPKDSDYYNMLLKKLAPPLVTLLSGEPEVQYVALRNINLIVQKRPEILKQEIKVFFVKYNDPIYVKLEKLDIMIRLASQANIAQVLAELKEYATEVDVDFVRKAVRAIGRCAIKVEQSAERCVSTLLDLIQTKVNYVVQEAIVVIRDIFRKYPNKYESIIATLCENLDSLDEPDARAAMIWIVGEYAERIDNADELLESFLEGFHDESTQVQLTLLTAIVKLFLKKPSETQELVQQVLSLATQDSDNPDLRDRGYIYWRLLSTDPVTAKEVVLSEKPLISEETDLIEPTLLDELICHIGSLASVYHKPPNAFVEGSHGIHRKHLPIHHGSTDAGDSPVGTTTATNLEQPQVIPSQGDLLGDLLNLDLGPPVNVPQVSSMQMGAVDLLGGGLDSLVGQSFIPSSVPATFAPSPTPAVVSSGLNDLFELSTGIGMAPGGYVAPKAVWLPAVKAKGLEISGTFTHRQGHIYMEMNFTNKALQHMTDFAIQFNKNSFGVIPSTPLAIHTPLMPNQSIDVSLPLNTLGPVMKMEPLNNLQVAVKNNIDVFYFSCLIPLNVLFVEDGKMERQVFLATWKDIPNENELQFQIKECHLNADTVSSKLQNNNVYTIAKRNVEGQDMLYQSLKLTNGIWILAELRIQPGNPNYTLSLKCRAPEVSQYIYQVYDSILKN
# Sequence of Integrin beta-1 (Homo sapiens) + Integrin alpha-4 (Homo sapiens) (P05556 whole entry, looked up): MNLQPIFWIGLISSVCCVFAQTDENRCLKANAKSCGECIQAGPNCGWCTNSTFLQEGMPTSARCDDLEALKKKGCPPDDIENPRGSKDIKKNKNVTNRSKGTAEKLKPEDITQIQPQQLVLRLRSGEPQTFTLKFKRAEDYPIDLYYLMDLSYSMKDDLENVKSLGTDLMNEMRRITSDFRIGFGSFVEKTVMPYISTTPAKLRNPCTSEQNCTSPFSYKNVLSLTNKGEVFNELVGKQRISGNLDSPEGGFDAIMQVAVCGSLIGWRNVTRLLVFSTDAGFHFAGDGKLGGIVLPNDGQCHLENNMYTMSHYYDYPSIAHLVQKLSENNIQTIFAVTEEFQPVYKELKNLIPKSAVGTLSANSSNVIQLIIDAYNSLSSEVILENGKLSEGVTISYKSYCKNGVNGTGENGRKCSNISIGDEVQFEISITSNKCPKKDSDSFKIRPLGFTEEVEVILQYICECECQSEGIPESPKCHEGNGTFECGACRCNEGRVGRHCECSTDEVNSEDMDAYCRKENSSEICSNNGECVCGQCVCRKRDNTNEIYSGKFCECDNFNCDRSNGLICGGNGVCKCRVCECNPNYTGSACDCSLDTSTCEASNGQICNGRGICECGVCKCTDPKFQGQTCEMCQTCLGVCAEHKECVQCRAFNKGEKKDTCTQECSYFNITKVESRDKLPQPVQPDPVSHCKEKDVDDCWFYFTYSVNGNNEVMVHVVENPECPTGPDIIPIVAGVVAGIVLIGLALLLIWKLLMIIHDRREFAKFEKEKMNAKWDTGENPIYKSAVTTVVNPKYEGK
# Sequence of Integrin beta-1 (Homo sapiens) + Integrin alpha-4 (Homo sapiens) (P13612 whole entry, looked up): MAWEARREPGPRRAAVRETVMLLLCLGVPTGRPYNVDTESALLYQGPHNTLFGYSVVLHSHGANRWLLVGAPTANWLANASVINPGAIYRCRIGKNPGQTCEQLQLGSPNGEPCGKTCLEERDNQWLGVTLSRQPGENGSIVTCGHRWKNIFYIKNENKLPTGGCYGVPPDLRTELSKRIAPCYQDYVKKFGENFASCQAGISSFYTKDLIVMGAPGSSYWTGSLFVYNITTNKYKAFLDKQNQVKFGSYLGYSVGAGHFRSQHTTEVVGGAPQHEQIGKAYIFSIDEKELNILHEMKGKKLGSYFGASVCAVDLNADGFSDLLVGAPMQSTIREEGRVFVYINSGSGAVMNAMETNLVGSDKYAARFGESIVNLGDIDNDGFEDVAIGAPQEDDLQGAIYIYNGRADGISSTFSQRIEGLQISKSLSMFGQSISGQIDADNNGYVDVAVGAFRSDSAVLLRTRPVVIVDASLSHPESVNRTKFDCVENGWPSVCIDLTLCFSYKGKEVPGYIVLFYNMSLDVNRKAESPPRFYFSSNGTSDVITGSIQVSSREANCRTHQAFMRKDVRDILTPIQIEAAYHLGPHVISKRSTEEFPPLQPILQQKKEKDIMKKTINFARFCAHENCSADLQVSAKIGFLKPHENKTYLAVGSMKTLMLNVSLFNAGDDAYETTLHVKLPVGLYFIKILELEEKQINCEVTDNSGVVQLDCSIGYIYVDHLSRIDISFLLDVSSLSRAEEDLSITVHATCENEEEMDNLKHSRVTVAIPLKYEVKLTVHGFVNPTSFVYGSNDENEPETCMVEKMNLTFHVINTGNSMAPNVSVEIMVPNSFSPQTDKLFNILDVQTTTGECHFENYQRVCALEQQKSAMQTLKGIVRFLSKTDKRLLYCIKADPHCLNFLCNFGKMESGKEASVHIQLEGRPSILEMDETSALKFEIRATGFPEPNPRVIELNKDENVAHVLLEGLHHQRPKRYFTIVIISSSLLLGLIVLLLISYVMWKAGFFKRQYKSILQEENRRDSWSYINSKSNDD
# Sequence of Beta-adrenergic receptor kinase 1 (Homo sapiens) (P25098 whole entry, looked up): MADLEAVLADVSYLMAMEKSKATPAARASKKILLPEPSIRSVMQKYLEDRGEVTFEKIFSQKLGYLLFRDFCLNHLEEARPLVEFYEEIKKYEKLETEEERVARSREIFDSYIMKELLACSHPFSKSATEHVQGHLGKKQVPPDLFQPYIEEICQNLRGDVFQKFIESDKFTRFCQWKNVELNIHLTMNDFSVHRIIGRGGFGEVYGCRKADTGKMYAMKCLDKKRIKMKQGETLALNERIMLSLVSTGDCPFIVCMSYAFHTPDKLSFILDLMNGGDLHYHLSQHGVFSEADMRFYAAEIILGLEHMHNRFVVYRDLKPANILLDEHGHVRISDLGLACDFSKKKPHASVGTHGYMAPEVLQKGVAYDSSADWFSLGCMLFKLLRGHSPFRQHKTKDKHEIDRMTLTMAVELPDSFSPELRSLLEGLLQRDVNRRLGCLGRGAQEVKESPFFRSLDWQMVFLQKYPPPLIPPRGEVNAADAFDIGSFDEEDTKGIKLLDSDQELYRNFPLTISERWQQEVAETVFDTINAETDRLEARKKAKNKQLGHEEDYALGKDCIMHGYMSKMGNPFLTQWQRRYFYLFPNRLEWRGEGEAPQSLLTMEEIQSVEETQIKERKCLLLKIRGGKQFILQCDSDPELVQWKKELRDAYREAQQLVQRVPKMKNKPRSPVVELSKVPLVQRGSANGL
# Sequence of Beta-2 adrenergic receptor (Homo sapiens) (P07550 whole entry, looked up): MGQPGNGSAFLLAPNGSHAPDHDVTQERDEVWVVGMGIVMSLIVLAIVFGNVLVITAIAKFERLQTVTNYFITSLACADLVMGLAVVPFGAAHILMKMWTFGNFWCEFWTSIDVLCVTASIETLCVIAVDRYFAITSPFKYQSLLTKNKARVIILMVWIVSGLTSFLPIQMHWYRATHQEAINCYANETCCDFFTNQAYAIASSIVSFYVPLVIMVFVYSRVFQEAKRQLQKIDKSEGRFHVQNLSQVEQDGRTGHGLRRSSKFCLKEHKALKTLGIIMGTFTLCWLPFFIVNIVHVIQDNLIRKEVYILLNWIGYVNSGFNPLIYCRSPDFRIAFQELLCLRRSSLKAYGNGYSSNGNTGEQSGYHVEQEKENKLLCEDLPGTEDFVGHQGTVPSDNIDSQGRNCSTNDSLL
structure (smiles),measurement,setting,value
CN(C)c1ccc(/C=C/c2ccc3ccccc3[n+]2C)cc1,GFP response vs DMSO,[1],95.3% (inactive)
same,GFP response vs DMSO,[1]; [17],90%
same,GFP response vs DMSO,[1]; [18],88.7%
same,GFP response relative to DMSO,[2],98.7% (inactive)
same,GFP response vs DMSO,[3],107% (inactive)
same,"GFP response, % of DMSO",[4],89.5% (inactive)
same,"GFP response, % of DMSO",[5],107% (inactive)
same,"GFP response, % of DMSO",[5]; [18],95.5%
O=C(Nc1nc(-c2ccccc2)cs1)c1cccnc1,GFP response vs DMSO,[1],101% (inactive)
same,GFP response vs DMSO,[1]; [17],102%
same,GFP response vs DMSO,[1]; [18],101%
same,GFP response relative to DMSO,[2],103% (inactive)
same,GFP response vs DMSO,[3],98.3% (inactive)
same,"GFP response, % of DMSO",[4],91% (inactive)
same,"GFP response, % of DMSO",[5],98.3% (inactive)
O=C(Nc1c(-c2ccccc2)nc2c(Br)cc(Br)cn12)c1ccco1,GFP response vs DMSO,[1],94.5% (inactive)
same,GFP response vs DMSO,[1]; [17],94.7%
same,GFP response vs DMSO,[1]; [18],92.1%
same,GFP response relative to DMSO,[2],92.9% (inactive)
same,GFP response vs DMSO,[3],103% (inactive)
same,"GFP response, % of DMSO",[4],98.8% (inactive)
same,"GFP response, % of DMSO",[5],100% (inactive)
same,"GFP response, % of DMSO",[5]; [17],85.2%
same,"GFP response, % of DMSO",[5]; [18],90.4%
CCCc1nn(C)c2c1C(c1cccnc1)C(C#N)=C(N)O2 (stereo unspecified),GFP response vs DMSO,[1],101% (inactive)
same,GFP response vs DMSO,[1]; [17],106%
same,GFP response relative to DMSO,[2],97.4% (inactive)
same,GFP response vs DMSO,[3],97.8% (inactive)
same,"GFP response, % of DMSO",[4],98.3% (inactive)
same,"GFP response, % of DMSO",[5],111% (inactive)
O=C(O)CCC(=O)OCC1CCCCC1,GFP response vs DMSO,[1],96.7% (inactive)
same,GFP response vs DMSO,[1]; [17],97.6%
same,GFP response vs DMSO,[1]; [18],95.6%
same,GFP response relative to DMSO,[2],104% (inactive)
same,GFP response vs DMSO,[3],103% (inactive)
same,"GFP response, % of DMSO",[4],99.3% (inactive)
same,"GFP response, % of DMSO",[5],98.6% (inactive)
same,"GFP response, % of DMSO",[5]; [17],95.8%
same,"GFP response, % of DMSO",[5]; [18],94.9%
O=C(Nc1cccc(F)c1)c1ccccc1,GFP response vs DMSO,[1],99.4% (inactive)
same,GFP response relative to DMSO,[2],97% (inactive)
same,GFP response relative to DMSO,[2]; [19],97.5%
same,GFP response relative to DMSO,[2]; measured here: mother cell gate response,96.2%
same,GFP response vs DMSO,[3],103% (inactive)
same,"GFP response, % of DMSO",[4],95.9% (inactive)
same,"GFP response, % of DMSO",[5],98.8% (inactive)
same,"GFP response, % of DMSO",[5]; [17],99.2%
same,"GFP response, % of DMSO",[5]; [18],88.2%
CCC1CCCCN1S(=O)(=O)c1ccc(C(=O)Nc2nnc(-c3ccccc3Cl)o2)cc1 (stereo unspecified),GFP response vs DMSO,[1],97.6% (inactive)
same,GFP response relative to DMSO,[2],95.4% (inactive)
same,GFP response relative to DMSO,[2]; [19],89.6%
same,GFP response vs DMSO,[3],102% (inactive)
same,"GFP response, % of DMSO",[4],101% (inactive)
same,"GFP response, % of DMSO",[5],98.3% (inactive)
Nc1ccc(-c2c3ccc(=O)cc-3oc3cc(O)ccc23)cc1C(=O)O,GFP response vs DMSO,[1],103% (inactive)
same,GFP response vs DMSO,[1]; [17],96.4%
same,GFP response vs DMSO,[1]; [18],104%
same,GFP response relative to DMSO,[2],150% (active)
same,GFP response vs DMSO,[3],248% (active)
same,"GFP response, % of DMSO",[4],107% (inactive)
same,"GFP response, % of DMSO",[5],140% (inactive)
Cc1cc(NCCOCCO)n2ncc(-c3ccc(Cl)cc3)c2n1,GFP response vs DMSO,[1],94.3% (inactive)
same,GFP response vs DMSO,[1]; [17],93.1%
same,GFP response vs DMSO,[1]; [18],89.1%
same,GFP response relative to DMSO,[2],100% (inactive)
same,GFP response vs DMSO,[3],106% (inactive)
same,"GFP response, % of DMSO",[4],105% (inactive)
same,"GFP response, % of DMSO",[5],102% (inactive)
same,"GFP response, % of DMSO",[5]; [17],102%
same,"GFP response, % of DMSO",[5]; [18],96.8%
C/C(=N\NC(=O)c1ccc(Cl)c(Cl)c1)c1ccccn1,GFP response vs DMSO,[1],104% (inactive)
same,GFP response vs DMSO,[1]; [17],96.4%
same,GFP response vs DMSO,[1]; [18],88.5%
same,GFP response relative to DMSO,[2],269% (active)
same,GFP response vs DMSO,[3],118% (inactive)
same,"GFP response, % of DMSO",[4],127% (inactive)
same,"GFP response, % of DMSO",[5],114% (inactive)
same,"GFP response, % of DMSO",[5]; [17],97.6%
same,"GFP response, % of DMSO",[5]; [18],99.3%
CC(C)Cc1nc(NCCN2CCOCC2)c(C#N)c2c1COC(C)(C)C2,double positive events,[6],61.1%
same,vesicle binding response,[6],159% (inactive)
same,inhibition,[7],7.4% (inactive)
same,superoxide response (% of plate),[8],93.4% (inactive)
same,aptamer binding inhibition,[9],-1% (inactive)
same,response,[10],-20.4% (inactive)
same,inhibition,[11],-18.1% (inactive)
same,response,[12],3.4% (inactive)
same,binding (% of control),[13],104% (inactive)
same,efflux inhibition (fraction of control),[14],0.08 (inactive)
same,inhibition,[15],-5% (inactive)
same,differentiation response,[16],-15.8% (inactive)
CC(OC(=O)c1cccs1)C(=O)Nc1nc(-c2ccccc2)cs1 (stereo unspecified),GFP response vs DMSO,[1],98.7% (inactive)
same,GFP response relative to DMSO,[2],94.2% (inactive)
same,GFP response vs DMSO,[3],99.5% (inactive)
same,"GFP response, % of DMSO",[4],94.9% (inactive)
same,"GFP response, % of DMSO",[5],101% (inactive)
NC(=O)N1c2ccccc2C=Cc2ccccc21,double positive events,[6],56%
same,vesicle binding response,[6],120% (inactive)
same,inhibition,[7],5.61% (inactive)
same,superoxide response (% of plate),[8],112% (inactive)
same,aptamer binding inhibition,[9],3% (inactive)
same,response,[10],13.8% (inactive)
same,inhibition,[11],1.72% (inactive)
same,response,[12],-12.4% (inactive)
same,binding (% of control),[13],98.5% (inactive)
same,efflux inhibition (fraction of control),[14],-0.07 (inactive)
same,inhibition,[15],11% (inactive)
same,differentiation response,[16],-3.11% (inactive)
Cc1cccc(C2=N/C(=C\c3cccnc3)C(=O)O2)c1,double positive events,[6],63.6%
same,vesicle binding response,[6],179% (inactive)
same,inhibition,[7],5.03% (inactive)
same,superoxide response (% of plate),[8],98.1% (inactive)
same,aptamer binding inhibition,[9],2% (inactive)
same,response,[10],13.3% (inactive)
same,inhibition,[11],-1.05% (inactive)
same,response,[12],-1.71% (inactive)
same,binding (% of control),[13],104% (inactive)
same,efflux inhibition (fraction of control),[14],0.12 (inactive)
same,inhibition,[15],3% (inactive)
same,differentiation response,[16],103% (active)
CCOc1ccccc1Oc1coc2cc(OCC(=O)O)ccc2c1=O,double positive events,[6],63.5%
same,vesicle binding response,[6],156% (inactive)
same,inhibition,[7],1.44% (inactive)
same,superoxide response (% of plate),[8],111% (inactive)
same,aptamer binding inhibition,[9],10% (inactive)
same,response,[10],-21.7% (inactive)
same,inhibition,[11],-11% (inactive)
same,response,[12],5.03% (inactive)
same,binding (% of control),[13],106% (inactive)
same,efflux inhibition (fraction of control),[14],-0.09 (inactive)
same,inhibition,[15],-2% (inactive)
same,differentiation response,[16],-8.93% (inactive)
CC[n+]1ccc2cc(OC)c(OC)cc2c1Cc1ccc(OC)c(OC)c1,double positive events,[6],64%
same,vesicle binding response,[6],174% (inactive)
same,inhibition,[7],-10.5% (inactive)
same,superoxide response (% of plate),[8],98.6% (inactive)
same,aptamer binding inhibition,[9],2% (inactive)
same,response,[10],-11.2% (inactive)
same,inhibition,[11],-12.4% (inactive)
same,response,[12],-0.56% (inactive)
same,binding (% of control),[13],106% (inactive)
same,efflux inhibition (fraction of control),[14],-0.09 (inactive)
same,inhibition,[15],6% (inactive)
same,differentiation response,[16],-1.05% (inactive)
COc1cccc(OC)c1C(=O)NCCSC1CCCCC1,double positive events,[6],61.3%
same,vesicle binding response,[6],68.6% (inactive)
same,inhibition,[7],1.59% (inactive)
same,superoxide response (% of plate),[8],85.2% (inactive)
same,aptamer binding inhibition,[9],1% (inactive)
same,response,[10],0.14% (inactive)
same,inhibition,[11],-3.95% (inactive)
same,response,[12],-0.98% (inactive)
same,binding (% of control),[13],104% (inactive)
same,efflux inhibition (fraction of control),[14],-0.25 (inactive)
same,inhibition,[15],-5% (inactive)
same,differentiation response,[16],-16.3% (inactive)

# — PubChem BioAssay
